From PubChem BioAssay
Sampled rows, rich in hits. Any-hit rate of the full collection: about 4.6%.
USP8 block = inhibitors of human USP8 deubiquitinase; P40818; purified USP8, Ub-rhodamine cleavage fluorescence, 30 min; inhibition, % at 20 µM; 47,000 tested, 4.2% active
UCHL1 block = inhibitors of human UCHL1 deubiquitinase. purified UCHL1, Ub-rhodamine cleavage fluorescence. inhibition, % at 20 µM. 47,000 tested, 0.2% active
USP10 inh = blocks human USP10 ubiquitin-rhodamine cleavage. Q14694. purified USP10, Ub-rhodamine fluorescence, 60 min. inhibition, % at 20 µM. 47,000 tested, 1.1% active
USP7 inh = human USP7 deubiquitinase inhibition; Q93009; purified USP7, Ub-rhodamine cleavage fluorescence; inhibition, % at 20 µM; 47,000 tested, 0.3% active
Of the large screens only hits and unclear results are named; the others gave an inactive call. Rule as the data show it: active = inhibition above about 30%; inactive = the rest.

COc1cc(OC)cc(-c2nc(-c3cn(-c4cccc(F)c4)nn3)no2)c1	USP8 block 62
CC(C)c1ccc(NC(=O)COC(=O)c2ccc(NS(=O)(=O)c3ccc4c(c3)OCCO4)cc2)cc1	USP10 inh 51.3
Cc1c(C)n(CCO)c2ncn3nc(-c4ccccc4)nc3c12	none
CCC(C)N1CNc2c(c(=O)[nH]c(=O)n2Cc2ccco2)C1 (configuration not stated)	USP10 inh 30.5
Cc1ccc2c(Nc3ccccc3)c(-c3nc(C)no3)cnc2n1	none
CC(C)CN1C(=O)c2ccccc2C(C(=O)Nc2cccnc2Cl)C1c1cccs1 (configuration not stated)	none
O=C(c1cncnc1)N1CCCC(c2ncc(Cc3ccc(Cl)cc3)o2)C1 (configuration not stated)	none
O=C(Cn1c(CSc2ccccc2)nc2ccccc21)Nc1ccccc1F	USP8 block 51
COc1ccccc1NC(=O)Cn1cc(C(=O)c2ccc(C)cc2)c(=O)c2cc(Cl)ccc21	USP10 inh 31
CC1CCc2c(sc3ncnc(NC4CC4)c23)C1 (configuration not stated)	none
Cc1ccc(-c2nc(Cn3cnc4ccccc4c3=O)cs2)cc1	USP8 block 37
COc1ccc(OCC(=O)NCCC2=CCCCC2)c([N+](=O)[O-])c1	none
COc1ccccc1C(=O)N1CCC(S(=O)(=O)c2ccc(-c3ccco3)cc2)CC1	USP8 block 53.4
O=C(NC1CCN(Cc2ccccc2)CC1)c1ccc(-c2cccnc2)nc1	none
O=C(COC(=O)c1ccc(NS(=O)(=O)c2ccc(F)c(F)c2)cc1)Nc1ccc(OCc2ccccc2)cc1	USP10 inh 53.4
O=C(Oc1ccccc1Br)c1ccc(Cl)c(S(=O)(=O)N2CCCCC2)c1	USP8 block 30.6
CN(C)c1cccc(C(=O)NCC2(c3ccccc3)CCCC2)c1	none
Cc1nc(N2CCCC2)n(Cc2cccc(C#N)c2)c(=O)c1C	none
C=C1C=C(CCC(=O)O)C(=O)OC1/C=C/C=C/C (configuration not stated)	USP8 block 98, UCHL1 block 81, USP10 inh 95, USP7 inh 78
Cc1cc(O)c2c(c1)C(=O)c1cc(O)cc(O)c1C2=O	none
CNc1nc(C2CCN(C(=O)C3(c4cccc(C)c4)CCOCC3)C2)nc2c1CCN(C)C2 (configuration not stated)	USP8 block 37.3
COc1cccc(NC(=O)CCc2nnc3n(CCCOC(C)C)c(=O)c4ccccc4n23)c1	USP8 block 81 (no result: USP7 inh)
O=C(NCc1ccc2c(c1)OCO2)c1ccc(C2SCC(=O)N2Cc2ccco2)cc1 (configuration not stated)	USP8 block 36
O=C(COc1ncnc2ccccc12)Nc1ccc2c(c1)OC1(CCCC1)O2	USP8 block 58
Cc1ccc(S(=O)(=O)N(C)c2c(C)ccc(S(=O)(=O)N3CCOCC3)c2C)cc1	none
Cc1ccc(NC(=O)c2cn(C)nc2S(=O)(=O)N2CCCCC2)cc1C	none
Cc1ccc(NC(=O)c2nnn(CC(=O)Nc3cccc(C)c3C)c2N)cc1C	USP8 block 72, USP10 inh 36
Fc1ccc(Cn2cc(-c3noc(-c4ccco4)n3)nn2)cc1	none
Cc1ccc2c(c1)c(=O)c(C(=O)c1ccccc1)cn2CC(=O)Nc1ccc(C)c(Cl)c1	USP8 block 58.9
C[C@@H]1Cc2cc(O)cc(O)c2C(=O)O[C@H](C)CC(=O)OC[C@@H](O)CC(=O)O[C@H](C)Cc2cc(O)cc(O)c2C(=O)O[C@H](C)CC(=O)O1	none
COc1cccc(N2CCN(C(=O)/C(=C/c3cccs3)c3ccccc3)CC2)c1	none
O=C(c1ccccc1)c1c[nH]c2cc3c(cc2c1=O)OCO3	USP8 block 50
O=C(OCC(=O)c1ccc[nH]1)c1ccc2ncsc2c1	none
C[C@H]1CCC[C@]2(C)C[C@H]3OC(=O)C(CN4CCc5ccccc5C4)[C@H]3C=C12 (some centres not stated)	none
Cc1cccc(NCc2cc(=O)n3cccc(C)c3n2)c1C	none
CCCCCC(=O)/C=C/C(=O)O	none
Cn1c(-c2c(N)n(Cc3ccc(Cl)cc3)c3nc4ccccc4nc23)nc2ccccc21	USP8 block 57
COc1cc(-c2c(NC(=O)c3ccc([N+](=O)[O-])cc3)n(C)c3ccccc3c2=O)cc(OC)c1OC	none
O=C(c1ccncc1)N1CCC2(CC1)CC1(CO2)Nc2ccccc2-n2cccc21 (configuration not stated)	USP8 block 71.0
O=C(CC1CCCCC1)Nc1cc(F)c2nc(N3CCOCC3)ccc2c1	USP8 block 65
Cc1ccc(C)c(NCc2cc(=O)n3ccsc3n2)c1	none
COc1ccc(S(=O)(=O)N2CCN(C(=O)c3cnc4ccccc4n3)CC2)cc1OC	USP8 block 61.3
CC1CCN(c2ccc3nnc(CCC(=O)NCc4ccco4)n3n2)CC1	none
Cc1ccc(-c2nc3c(c(=O)c4ccccc4n3C)c(=O)n2-c2ccc(F)cc2)cc1	none (no result: USP7 inh)
Cc1sc(NC(=O)c2ccc(S(=O)(=O)N(C)Cc3ccccc3)cc2)c(C(N)=O)c1C	USP8 block 31
Cc1ccc2c(c1)c(=O)c(C(=O)c1ccccc1)cn2CC(=O)Nc1ccc2c(c1)OCO2	USP8 block 70.8, USP10 inh 30.8
CCCn1c2ccccc2n2cc(-c3ccc(-c4ccccc4)cc3)nc12	USP8 block 81
O=C(NC1CCCCC1)C(c1ccc(F)cc1)N(C(=O)C1COc2ccccc2O1)c1ccc2c(c1)OCO2 (configuration not stated)	USP8 block 41
Cc1ccc(C)c(S(=O)(=O)N2CCN(c3ccc4nnc(-c5ccco5)n4n3)CC2)c1	USP8 block 76, UCHL1 block 45, USP10 inh 39, USP7 inh 37
Cc1cccc(NC(=O)Cc2nnc3c(-c4nc(C5CC5)no4)cccn23)c1	USP8 block 83
Cc1cc(C)n(CC2CN(Cc3ccc(C(N)=O)cc3)CCO2)n1 (configuration not stated)	none
COc1ccc(C(=O)Nc2c(-c3ccccc3)c(=O)c3ccccc3n2C)cc1	none
COc1ccc(-c2cc3c(=O)n(CC(=O)NCc4ccccc4)ncn3n2)cc1	none
Cc1csc(-c2cc(S(=O)(=O)Nc3ccccc3C)c(C)n2C)n1	none
O=[N+]([O-])c1cnc(-n2cccc2)s1	none
COc1ccc(/C=C2\NC(=O)[C@H]3Cc4ccccc4CN3C2=O)cc1	USP8 block 46
O=C(NCc1ccc(Cl)cc1)c1cc2c(s1)-c1ccccc1OC2	USP8 block 74, USP10 inh 44
O=C(Nc1ccc2nccnc2c1)c1cccc(C(F)(F)F)c1	none
Cc1ccc2nc(-c3ccccc3O)c(NCCc3ccccc3)n2c1	USP8 block 80
